Measurements taken from PubChem BioAssay AID720566 (Broad Institute, 2013).
Entries with a potency or affinity are not part of this list.

target: Protein disulfide-isomerase A6 (Homo sapiens) (UniProt Q15084); experiment: inhibitors of ERp5-mediated insulin aggregation, dose response, biochemical, turbidity, absorbance 650 nm, cherry-picked samples (AID 720566); details: Recombinant ERp5 insulin aggregation; series mostly up to 35 µM; activity change, negative = inhibition: at the top concentration;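 further: negative values mean less insulin aggregation so ERp5 inhibition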
Sequence (Q15084 whole entry, looked up): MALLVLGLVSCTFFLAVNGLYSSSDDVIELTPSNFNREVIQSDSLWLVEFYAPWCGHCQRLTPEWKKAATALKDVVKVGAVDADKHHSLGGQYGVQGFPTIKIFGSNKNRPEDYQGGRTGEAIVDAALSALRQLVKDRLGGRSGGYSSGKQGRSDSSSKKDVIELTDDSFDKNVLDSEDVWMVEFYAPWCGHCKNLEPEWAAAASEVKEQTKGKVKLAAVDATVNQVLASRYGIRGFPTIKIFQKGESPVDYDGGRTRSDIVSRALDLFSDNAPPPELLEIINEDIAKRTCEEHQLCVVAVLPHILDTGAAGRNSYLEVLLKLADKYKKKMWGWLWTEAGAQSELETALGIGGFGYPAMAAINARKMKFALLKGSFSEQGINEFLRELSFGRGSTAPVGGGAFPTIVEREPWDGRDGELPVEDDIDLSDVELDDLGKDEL

Activity change, negative = inhibition, inactive:
Cc1ccc([C@H]2N[C@]3(CCCN(Cc4ccc(Cl)cc4)C3=O)[C@H]3C(=O)N(C)C(=O)[C@@H]23)cc1 -3.74%
COc1ccc(-c2csc(NC(=O)C3CCN(C(=O)c4ccc(F)cc4)CC3)n2)cc1OC 6.23%
O=C(NC1CCCC1)[C@@H]1[C@@H](CO)[C@@H]2Cn3c(ccc(-c4cccnc4)c3=O)[C@H]1N2CC1CC1 2.79%
CCC[C@@H](CN1CCC[C@H]1CN1C(N)=NC[C@H]1CC(C)C)N1C[C@@H]([C@H](C)CC)N(CCCC2CCCC2)C1=N 8.04%
CC(=O)Nc1ccc2c(c1)C(=O)N(C)[C@@H]1CC[C@@H](CC(=O)NCC3CC3)O[C@H]1CO2 4.34%
O=C(C[C@@H]1C[C@H]2c3cc(NC(=O)Nc4ccccc4F)ccc3O[C@H]2[C@H](CO)O1)NCC(F)(F)F 0.289%
Cc1cc(Br)cc(Br)c1OCC(=O)NNC(=O)CCC(=O)NCc1ccccc1 0.113%
C[C@@H]1CN([C@H](C)CO)C(=O)c2cc(C#CCN(C)C)cnc2O[C@H]1CN(C)Cc1cccc(F)c1 -4.53%
Cc1cc2occ(CC(=O)NNC(=O)c3ccccc3)c2cc1C -18.2%
COc1ccc(S(=O)(=O)Nc2ccc3c(c2)CC(=O)N([C@H](C)CO)C[C@H](C)[C@H](CN(C)C(=O)Nc2ccccc2)O3)cc1 -10.3%
O=C(C[C@@H]1CC[C@@H]2[C@H](COC[C@@H](O)CN2S(=O)(=O)c2ccccc2)O1)NCCN1CCCC1 2.02%
C[C@@H]1CN([C@@H](C)CO)C(=O)c2cc(Br)cnc2O[C@H]1CN(C)Cc1cccc(F)c1 1.25%
